Source: PubChem BioAssay (National Center for Advancing Translational Sciences (NCATS))
D2 ag-1 = agonists of human D2 dopamine receptor; activation, % at 2 µM; HEK293 T-REx D2 cells, calcium flux agonist mode; P14416; 340,000 tested, 0.53% active;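 active = activation over 3 SD above normal in the single-dose calcium agonist read, cut at about 30% in these data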; also: 0% is about no effect
Target sequence (P14416 whole entry, looked up): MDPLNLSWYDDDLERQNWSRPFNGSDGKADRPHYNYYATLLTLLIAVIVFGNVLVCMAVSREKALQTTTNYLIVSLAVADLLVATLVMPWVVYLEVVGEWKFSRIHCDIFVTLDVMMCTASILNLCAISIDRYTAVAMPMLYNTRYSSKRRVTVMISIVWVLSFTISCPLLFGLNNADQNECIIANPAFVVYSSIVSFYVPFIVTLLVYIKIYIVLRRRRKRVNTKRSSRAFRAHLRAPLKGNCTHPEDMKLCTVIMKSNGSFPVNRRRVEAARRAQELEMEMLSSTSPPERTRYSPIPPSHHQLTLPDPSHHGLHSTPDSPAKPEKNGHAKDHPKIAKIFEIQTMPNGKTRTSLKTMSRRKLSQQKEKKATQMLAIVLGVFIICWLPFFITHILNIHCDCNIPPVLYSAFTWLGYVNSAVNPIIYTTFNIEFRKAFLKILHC
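Calcium-flux readout, 1 cycle/sec over 180 s following compound pin transfer, in inducible HEK293 Trex D2 cells (force-coupled); dopamine controls included. Positive calcium responses during this window marked compounds as potential agonists.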
D2 ag-2 = human D2 receptor agonism in beta-arrestin assay; activation, % (test concentration not listed); AID 624465; DiscoveRx PathHunter D2 beta-arrestin, luminescence, 90 min; 100% = 57 uM dopamine signal; P14416; 360,000 tested, 0.084% active; in the data active = activation above about 40%
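Agonist mode: compounds alone added to overnight-plated D2 PathHunter cells for 90 min at 37 C, with 57 uM final dopamine (EC100) defining full response. Beta-arrestin recruitment detected by chemiluminescent reagent, read after 1 h at ambient temperature.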
D2 PAM-1 = potentiates the human D2 dopamine receptor allosterically | 360,000 tested, 0.23% active | P14416 | AID 624464 | DiscoveRx D2 beta-arrestin cells, luminescence, 90 min; 100% = 57 uM dopamine signal | potentiation, % (no concentration beside the values); in the data active = potentiation above about 50%
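PathHunter beta-arrestin assay in DiscoveRx D2 cells. Compounds were added with an EC20 of dopamine (50 nM final) for 90 min at 37 deg C. Luminescence was read 1 h after detection reagent, with 57 uM dopamine as the EC100 control.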
D2 antag = D2 dopamine receptor (human) antagonism. P14416. AID 485344. 340,000 tested, 2% active. HEK293 TREx D2 cells, calcium flux, dopamine EC80. inhibition, % at 10 µM; in the data active = inhibition above about 30%; inactive = below that, where a call was filed; also: 0% is about no effect
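Calcium mobilization kinetics were recorded at 1 s intervals in tetracycline-induced HEK293 T-REx D2 cells, first for 180 s after compound addition and then 180 s after EC80 dopamine.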
D2 PAM-2 = positive allosteric modulators of human D2 dopamine receptor; HEK293 T-REx D2, calcium flux, EC20 dopamine potentiation; P14416; 340,000 tested, 0.34% active; potentiation, % at 10 µM;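 active = potentiation over 3 SD above the plate norm, cut at about 30% in these data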; also: 0% is about no effect
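Using a no-wash calcium dye in inducible, force-coupled HEK293 Trex cells expressing D2, we tracked fluorescence each second for 180 s after compound, then for 180 s after EC20 dopamine to detect augmented signalling.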
The depositor's hits bear a star. Most compounds without a hit are left out; they make up all but 2.4% or so of the library.

O=C(NCCN1CCOCC1)c1ccc([N+](=O)[O-])cc1[N+](=O)[O-] was read as D2 ag-1 1, D2 ag-2 7, D2 PAM-1 50*, D2 antag 43* and D2 PAM-2 0.
Screening CCNC(=O)C1CCN(Cc2cc3ccccc3n2Cc2ccc(C)cc2)CC1 returned D2 ag-1 0 and D2 PAM-2 -15.
Screening CCCC(=O)Nc1ccc2oc(-c3ccncc3)nc2c1 returned D2 ag-1 -1, D2 ag-2 -1, D2 PAM-1 -6, D2 antag 1 and D2 PAM-2 34*.
COCCNCCCOc1ccc(Cl)cc1Br was read as D2 ag-1 1, D2 ag-2 -2, D2 PAM-1 -15, D2 antag -2 and D2 PAM-2 -23.
For O=C(NCCN1CCN(C(=O)c2ccc(F)cc2)CC1)c1ccc(F)cc1 the results were D2 ag-1 0, D2 ag-2 0, D2 PAM-1 -12, D2 antag 64* and D2 PAM-2 -28.
Screening Clc1ccc(SCCCN2CCCCC2)cc1 returned D2 ag-1 -1, D2 ag-2 -3, D2 PAM-1 -21, D2 antag 38* and D2 PAM-2 -26.
CCOC(=O)CN1CC23C=CC(O2)C(C(=O)NC2CCCCC2)C3C1=O (configuration not stated) was read as D2 ag-1 0, D2 ag-2 -4, D2 PAM-1 2, D2 antag -8 and D2 PAM-2 4.
O=C(CCCC(=O)OCC(=O)c1ccc(Cl)cc1Cl)Nc1cc(C(F)(F)F)ccc1Cl was read as D2 ag-1 1, D2 ag-2 -11, D2 PAM-1 -40, D2 antag 19 and D2 PAM-2 -11.
For COc1cccc(N2CC(NC(=O)C3CC3)CC2=O)c1 (configuration not stated) the results were D2 ag-1 2 and D2 PAM-2 -3.
OC(COc1ccc(Cl)cc1)CN1CCN(c2cccc(Cl)c2)CC1 (configuration not stated) was read as D2 ag-1 2, D2 ag-2 3, D2 PAM-1 -16, D2 antag 73* and D2 PAM-2 -22.
`CCCN1CCC(NC(=O)Nc2cc(Cl)ccc2OC)CC1` gave D2 ag-1 1, D2 ag-2 -19, D2 PAM-1 4, D2 antag 85* and D2 PAM-2 -39.
For O=C(Nc1ccccc1)C1=C(c2ccccc2)S(=O)(=O)CCS1(=O)=O the results were D2 ag-1 3, D2 ag-2 -5, D2 PAM-1 -19, D2 antag -3 and D2 PAM-2 58*.
For O=C(Nc1ccccc1)Nc1cccc(NC(=O)Nc2ccccc2)c1F the results were D2 ag-1 0, D2 ag-2 1, D2 PAM-1 0, D2 antag -29 and D2 PAM-2 0.
For Cc1cc(=O)n(CCO)c(O)c1C#N the results were D2 ag-1 0, D2 ag-2 11, D2 PAM-1 52*, D2 antag -15 and D2 PAM-2 8.
COc1cccc(OC)c1C(=O)Nc1ccccc1C(=O)N1CCCC1 was read as D2 ag-1 1, D2 ag-2 0, D2 PAM-1 6, D2 antag -1 and D2 PAM-2 2.
For C[C@@H]1CN([C@H](C)CO)C(=O)c2cc(-c3ccccc3)cnc2O[C@@H]1CN(C)C(=O)C1CCOCC1 the results were D2 ag-2 6 and D2 PAM-1 -6.
CCNC(=O)COC(=O)CCC(=O)c1cccs1 was read as D2 ag-1 -2, D2 ag-2 1, D2 PAM-1 -4, D2 antag 51* and D2 PAM-2 -6.
For O=C(c1ccccc1)N1CCN(c2ccccc2F)CC1 the results were D2 ag-1 3, D2 ag-2 2, D2 PAM-1 -10, D2 antag 0 and D2 PAM-2 -18.
`CC(=O)OC1C(N2CCCCC2)c2c(ccc(/C=C/C(=O)N3CCCCC3)c2O)OC1(C)C` (configuration not stated) gave D2 ag-1 0, D2 ag-2 1, D2 PAM-1 1, D2 antag 30* and D2 PAM-2 5.
For C=CCC1c2cccc(C(=O)O)c2C(=O)N1c1cccc(OC)c1 (configuration not stated) the results were D2 ag-1 0, D2 ag-2 -3, D2 PAM-1 -4, D2 antag -5 and D2 PAM-2 0.
Screening O=C(Nc1ccc(F)c(F)c1)C1CCN(S(=O)(=O)c2cccc3nonc23)CC1 returned D2 ag-1 -2, D2 ag-2 -16, D2 PAM-1 1, D2 antag 0 and D2 PAM-2 30*.
CCCCCCC(O)(c1ccc(OC)cc1)C(CN1CCOCC1)c1ccccc1 (configuration not stated) was read as D2 ag-1 1, D2 ag-2 -3, D2 PAM-1 -16, D2 antag 31* and D2 PAM-2 5.
For Cc1ccc(C(=O)NCN2CCN(c3ccccc3)CC2)cc1 the results were D2 ag-1 2, D2 ag-2 1, D2 PAM-1 -29, D2 antag -16 and D2 PAM-2 -36.
For Cn1nnc(NC(=S)NC(=O)Cc2ccccc2)n1 the results were D2 ag-1 1, D2 ag-2 -10, D2 PAM-1 -22, D2 antag -3 and D2 PAM-2 4.
Screening CCOc1ccc(NC(=O)CN(C)C(=O)c2ccccc2-n2cnnn2)cc1OCC returned D2 ag-1 0, D2 ag-2 1, D2 PAM-1 -15, D2 antag -2 and D2 PAM-2 -2.
Screening CC(OC(=O)c1c2c(nc3ccccc13)/C(=C\c1ccc3c(c1)OCO3)CCC2)C(=O)Nc1ccc(S(N)(=O)=O)cc1 (configuration not stated) returned D2 ag-1 100*, D2 ag-2 9, D2 PAM-1 6, D2 antag 8 and D2 PAM-2 7.
`Nc1c(C(=O)C2CC2)sc2nc(-c3cccs3)cc(C(F)(F)F)c12` gave D2 ag-1 36*, D2 ag-2 -6, D2 PAM-1 -13, D2 antag 4 and D2 PAM-2 -8.
`Cc1cc(C)cc(C(=O)Nc2ccc3[nH]c(=O)[nH]c3c2)c1` gave D2 ag-1 0, D2 ag-2 4, D2 PAM-1 0, D2 antag 30* and D2 PAM-2 -2.
For O=C1CCN(Cc2cccnc2)CCN1[C@H](CO)c1ccccc1 the results were D2 ag-1 0, D2 ag-2 0, D2 PAM-1 -6, D2 antag 0 and D2 PAM-2 -8.
For Cc1oc2cc3oc(=O)c(CCC(=O)NCCCC(=O)O)c(C)c3cc2c1C the results were D2 ag-1 0, D2 ag-2 -4, D2 PAM-1 -12, D2 antag 33* and D2 PAM-2 -7.
For Cc1ccc(Cl)cc1NC(=O)[C@@H]1CCC(=O)N1C1OC(=O)c2ccccc21 (some centres not stated) the results were D2 ag-1 2, D2 ag-2 1, D2 PAM-1 6, D2 antag -14 and D2 PAM-2 5.
